Data reported in PubChem BioAssay AID1477 (National Center for Advancing Translational Sciences (NCATS), 2009).
In all, about 230,000 compounds went through this assay and fewer than 10 were called active. About 3% were inconclusive and are not listed. The call rests on the fitted dose curve; in most records, active means well fitted curve in the direction sought with a large enough effect; inconclusive means small, poorly fitted or top-dose-only effect, or effect the other way, or another doubt; inactive means no such curve, though single readings can be large or run the other way. A selection follows.

target: Runt-related transcription factor 1 (Homo sapiens) + Core-binding factor subunit beta (Homo sapiens) (UniProt Q01196+Q13951); test: qHTS Assay for Compounds Blocking the Interaction Between CBF-beta and RUNX1 for the Treatment of Acute Myeloid Leukemia; conditions: AlphaScreen CBFb-His/RUNX1-biotin binding, biochemical; series mostly up to 59.8 µM; activity, negative = inhibition: at the top concentration; further: % of control where 0% means no effect
Text: NIH Chemical Genomics Center [NCGC]
NIH Molecular Libraries Probe Production centers Network [MLPCN]
Assay Submitter (PI): Paul Liu
Core Binding Factor (CBF) abnormalities are associated with 20-25% of all acute myeloid leukemias (AML), of which 5-10% are further sub classified as acute myelomonocytic leukemia with eosinophilia, also known as M4Eo in the FAB classification scheme. This subtype of leukemia is usually associated with chromosome 16 inversion (p13:q22). Chromosome 16 inversion results in formation of the fusion oncogene CBFB-MYH11, which encodes the fusion protein CBF-beta-SMMHC.
It has been hypothesized that the interference of CBF-beta and RUNX1 binding could have therapeutic implications for patients with CBF mediated leukemias. We developed a CBF-beta and RUNX1 binding assay in AlphaScreenTM format and optimized it for high throughput screening to search for inhibitors. The goal of this project is to screen MLPCN's compound collection (MLSMR) for identifying the inhibitors of the interaction between CBF-beta and RUNX1 proteins as research probes. If these probes work well in the animal models, the ultimate goal of this project is to development a new drug treatment for this disease.
This assay can not be used to assess how apparent inhibitors interfere with protein binding, and whether inhibitors specifically bind to either protein. Disruption of this protein-protein interaction, through any mechanism, is the intended target activity.
NCGC Assay Protocol Summary:
Step, Parameter, Description
(1) Reagent, 3 uL CBFb-His/RUNX1-biotin mix incubated together for 20 minutes at room temperature (30 nM each)
(2) Compound or control, 23 nL compound stock solution
(3) Incubation, 15 minutes at Room temperature
(4) Reagent, 1 uL 50 ng each of beads (Nickel beads and streptavidin beads)
(5) Incubation, 90 minutes at Room temperature
(6) Detection, Excitation=365 nm Emission=440 nm, Envision reader in AlphaScreenTM mode
Keywords: MLSMR, MLPCN, NIH Roadmap, qHTS, NCGC, Core binding factor, CBF, CBF-beta, Acute myeloid leukemia

Runt-related transcription factor 1 (Homo sapiens) + Core-binding factor subunit beta (Homo sapiens), sequence (Q01196 whole entry, looked up): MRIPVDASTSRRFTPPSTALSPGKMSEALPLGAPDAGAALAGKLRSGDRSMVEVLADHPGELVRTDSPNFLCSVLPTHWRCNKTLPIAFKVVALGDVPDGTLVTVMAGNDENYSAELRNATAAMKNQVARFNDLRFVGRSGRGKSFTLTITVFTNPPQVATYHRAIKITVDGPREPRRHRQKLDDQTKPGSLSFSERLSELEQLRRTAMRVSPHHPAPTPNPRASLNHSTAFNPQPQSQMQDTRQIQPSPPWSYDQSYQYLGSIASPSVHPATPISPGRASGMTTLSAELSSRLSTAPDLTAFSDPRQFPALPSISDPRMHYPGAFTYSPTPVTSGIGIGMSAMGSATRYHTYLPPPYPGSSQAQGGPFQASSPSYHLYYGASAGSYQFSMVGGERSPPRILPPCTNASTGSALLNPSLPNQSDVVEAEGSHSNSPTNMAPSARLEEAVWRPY
Runt-related transcription factor 1 (Homo sapiens) + Core-binding factor subunit beta (Homo sapiens), sequence (Q13951 whole entry, looked up): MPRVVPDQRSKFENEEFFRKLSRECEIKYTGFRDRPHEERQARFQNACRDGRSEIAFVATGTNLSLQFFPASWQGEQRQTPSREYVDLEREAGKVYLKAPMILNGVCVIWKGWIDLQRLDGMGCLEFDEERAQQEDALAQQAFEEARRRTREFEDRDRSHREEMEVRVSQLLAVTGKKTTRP

activity, negative = inhibition, inactive:
CC1CN(c2nc(-c3ccccc3)nnc2-c2ccccc2)CC(C)O1 (stereo not drawn) -2.13%
CCOCCCNCc1ccc(OCc2ccc(F)cc2)c(OC)c1 5.35%
O=C(NCc1ccco1)c1ccc(NS(=O)(=O)c2cccc([N+](=O)[O-])c2)cc1 -3.71%
COc1cc(OC)c2c(c1C(CCN1CCCCC1)c1ccc(N(C)C)cc1)OC(=O)CC2c1ccc(N(C)C)cc1 (stereo not drawn) -23.3%
O=C(NCC1CCCO1)c1ccccc1-c1nc(-c2ccccc2Cl)no1 (stereo not drawn) 7.64%
COc1ccc(CCNC(=O)CSc2nc(-c3ccc(OC)c(OC)c3)ccc2C#N)cc1 -1.06%
COc1ccc(C[C@H](C(=O)O)N2C(=O)c3ccc(C(=O)O)cc3C2=O)cc1 20.6%
O=C(N/N=C/c1ccc(Cl)cc1)c1nc2ccc([N+](=O)[O-])cc2c(=O)[nH]1 -8.86%
COc1ccc(-c2ccc(OC)c(C3C4C=CCC(C)C4C(=O)N3Cc3ccccc3)c2)cc1C (stereo not drawn) 14.2%
O=S(O)S(=O)(=O)O 2.05%
CCN(CC)N=Nc1cccc(NC(C)=O)c1 0.472%
Cc1cc(N(C)C)nc(Cl)n1 24.8%
CN(C)C(=O)c1ccc2c(c1)C1C3CCC(C3)C1C(c1ccccc1)N2 (stereo not drawn) -1.89%
COC(=O)c1c(C)oc(C)c1S(=O)(=O)Nc1ccc(C(C)C)cc1 4.81%
O=C(/C=C/c1ccc2c(c1)OCO2)NCc1cn2cc(Cl)ccc2n1 10.5%
C=CCCC(=O)Nc1nc(C)c(-c2csc(Nc3ccc(Cl)cc3)n2)s1 -6.07%
COc1ccc2[nH]c3c(C)c4cc[n+](C)cc4c(C)c3c2c1 -13.8%
CCCCCCCC1=Cc2ccc(F)cc2C(C(C(=O)OC)C(=O)OC)N1C(=O)OC (stereo not drawn)
CCOC(OCC)OCC 13.3%
Cc1ccc(-c2nnc(-n3nnc4ccccc43)c3ccccc23)cc1 -5.67%
COc1ccc(C2CC(O)(c3ccccc3)Oc3cc(C)cc(C)c32)cc1 (stereo not drawn) 10.1%
CC(=O)Nc1ccc(S(=O)(=O)N2N=NC3C2C2CC4C3(CN(C(=O)OC(C)(C)C)S4(=O)=O)O2)cc1 (stereo not drawn) -0.112%
C=C1CCN(C(CC(C)C)C(=O)NCc2cc(OC)c(OC)c(OC)c2)S(=O)(=O)c2ccccc21 (stereo not drawn) 26.6%
COc1cc(NC(=S)N2CCCC(C)C2)c(OC)cc1Cl (stereo not drawn) 7.75%
COC(=O)CCc1ccccc1S(=O)(=O)N(CCC(=O)OC)Cc1ccccc1 20.5%
OC1CCCN(c2ncnc3c2nnn3Cc2c(F)cccc2Cl)C1 (stereo not drawn) 9.2%
COc1ccc(CN2CCC(=O)c3ccccc3S2(=O)=O)cc1 5.44%
COc1ccc(C2/C=C\CN(Cc3ccco3)C(C)C(=O)N2Cc2ccc(F)cc2)cc1 (stereo not drawn) -1.62%
CCCCc1nn(-c2ccccc2C(F)(F)F)c(=O)n1Cc1ccc(-c2ccccc2S(=O)(=O)NC(=O)c2sccc2C)cc1 3.51%
O=c1[nH]nc(SCCS(=O)(=O)c2ccc(F)cc2)n1-c1ccccc1C(F)(F)F 6.84%
O=C(O)c1ccc(NS(=O)(=O)c2ccc3c(c2)C(=O)c2cc(S(=O)(=O)Nc4ccc(C(=O)O)cc4)ccc2-3)cc1 -4.76%
COc1ccc(N)c(OC)c1 7.36% [at 21.7 µM]
COc1ccc(NC(=O)C2C3C=CC(C3)C2C(=O)NCc2ccccn2)c(OC)c1 (stereo not drawn) -0.254%
COc1cccc(OC)c1C(=O)NC(=S)Nc1ccc(N2CCOCC2)c(Cl)c1 -15.9%
Cn1c(=O)c2c(-c3cccc(Br)c3)c(C#N)c(N)nc2n(C)c1=O 7.33%
O=C(NCC1CC1)C1(C(F)(F)F)C/C(=C\CCO)CCCO1 (stereo not drawn) -8.25%
CCN(CC)/[N+]([O-])=N/Oc1cc(O/[N+]([O-])=N/N2CCCC2CO)c([N+](=O)[O-])cc1[N+](=O)[O-] (stereo not drawn) 10.8%
CC[C@H](C)[C@H](NC(=O)[C@H](CCCNC(=N)N)NC(=O)[C@H](CCCNC(=N)N)NC(=O)[C@H](CC(C)C)NC(=O)[C@H](Cc1ccccc1)NC(=O)CNC(=O)CNC(=O)[C@@H](N)Cc1ccc(O)cc1)C(=O)N[C@@H](CCCNC(=N)N)C(=O)N1CCC[C@H]1C(=O)N[C@@H](CCCCN)C(=O)N[C@@H](CC(C)C)C(=O)N[C@@H](CCCCN)C(=O)N[C@@H](Cc1c[nH]c2ccccc12)C(=O)N[C@@H](CC(=O)O)C(=O)N[C@@H](CC(N)=O)C(=O)N[C@@H](CCC(N)=O)C(=O)O 4.96%
COC(=O)c1ccccc1N=Nc1c(C)[nH][nH]c1=O -0.539%
O=C(NCc1ccccc1)C1=C[C@@H](C2CCCCC2)C[C@@H](OCc2ccc(CO)cc2)O1 0.0499%
COc1ccc(N(CC(=O)NC2CCCCC2)C(=O)CNC(=O)c2ccco2)c(OC)c1 7.33%
CSc1ccccc1N1CCN(CCCCCC(=O)NC2CCCc3ccccc32)CC1 (stereo not drawn) -9.84%
CC1=C2[C@@H](O)[C@H]([C@@H](C)C(=O)NCCC(C)C)CC[C@@]2(C)C=CC1=O 13.2%
Cc1cccn2c(CN(C)C3CCCc4ccccc43)c(C(=O)N3CCOCC3)nc12 (stereo not drawn) -1.32%
COc1ccc(-c2ccc(C3C4C=CCCC4(C)C(=O)N3Cc3ccccc3)c(F)c2)cc1OC (stereo not drawn) -5.3%
CCCOC(=O)c1c(NC(=O)c2cnn3c2NC(c2ccccc2)CC3C(F)(F)F)sc2c1CCCC2 (stereo not drawn) -2.79%
COc1ccc(OC)c(C2C3=C(N=c4s/c(=C\c5cccc(O)c5)c(=O)n42)c2ccccc2CC3)c1 (stereo not drawn) -16.4%
Cc1cc(-c2nnc(CCC(=O)NC(c3ccccc3)c3ccccc3)o2)no1 10.9%
CCCN1CCC(=O)N(C(CSc2ccc(OC)cc2)Cc2ccccc2)CC1 (stereo not drawn) 8.03%
Cc1noc(C)c1-c1ccc2ncnc(NC(C)c3ccco3)c2c1 (stereo not drawn) -22.2%
O=C(CNC1CCCCC1)NCC1(c2ccccc2)CCCC1 6.6%
Nc1nc(NC(=O)/C=C/c2ccc(F)cc2)nn1-c1ccccc1 -1.51%
CC(Nc1nc(N2CCOCC2)nc2ccccc12)c1ccccc1 (stereo not drawn) 19.1%
COc1ccc(C2=Nn3c(nnc3-c3ccccc3O)SC2)cc1 -4%
O=C(O)C1CC=CC2CCN(C3CCCCC3)C(=O)C21 (stereo not drawn) 18.6%
Cc1ccc(CN(Cc2cccnc2)C(=S)Nc2cc(Cl)ccc2C)cc1 10.9%
O=C(NCc1ccccn1)[C@]1(C(F)(F)F)C[C@H](CCc2ccccc2)CCCO1 -3.84%
Cc1ccc(SCC(CC(C)C)N2CCN(CCc3ccccc3)CCC2=O)cc1 (stereo not drawn) 13.6%
